Bioassay records (PubChem BioAssay)
D2 PAM-1: potentiates the human D2 dopamine receptor allosterically. DiscoveRx D2 beta-arrestin cells, luminescence, 90 min; 100% = 57 uM dopamine signal. potentiation, % (no concentration beside the values). 360,000 tested, 0.23% active. AID 624464; in the data active = potentiation above about 50%; inconclusive = mostly about 30% to 49%
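PathHunter beta-arrestin assay in DiscoveRx D2 cells. Compounds were added with an EC20 of dopamine (50 nM final) for 90 min at 37 deg C. Luminescence was read 1 h after detection reagent, with 57 uM dopamine as the EC100 control.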
D2 PAM-2: positive allosteric modulators of human D2 dopamine receptor; AID 485347; 340,000 tested, 0.34% active; potentiation, % at 10 µM; P14416; HEK293 T-REx D2, calcium flux, EC20 dopamine potentiation;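 active = potentiation over 3 SD above the plate norm, cut at about 30% in these data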
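Tetracycline-induced Hek293 Trex D2 cells, force-coupled to calcium, loaded with no-wash calcium dye. Compound added with 180 s kinetic read for agonism, then EC20 dopamine and a further 180 s read for potentiation.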
D2 ag-1: agonists of human D2 dopamine receptor; HEK293 T-REx D2 cells, calcium flux agonist mode; activation, % at 2 µM; 340,000 tested, 0.53% active; P14416; AID 485358;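 active = activation over 3 SD above normal in the single-dose calcium agonist read, cut at about 30% in these data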
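Agonism scored from kinetic calcium signal (1 read/sec, 180 s) following compound pin transfer, after a 10 s baseline. Cells: HEK293 Trex line expressing inducible D2 receptor coupled to calcium, dye-loaded after overnight culture at 30 C.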
D2 antag: D2 dopamine receptor (human) antagonism; P14416; HEK293 TREx D2 cells, calcium flux, dopamine EC80; inhibition, % at 10 µM; 340,000 tested, 2% active; AID 485344; in the data active = inhibition above about 30%; inactive = below that, where a call was filed
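In this primary screen, negative modulation is detected by tracking calcium flux after an EC80 dopamine challenge in inducible HEK293 T-REx D2 cells preexposed to test compound for 180 s.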
D2 ag-2: activates the human D2 dopamine receptor | P14416 | DiscoveRx PathHunter D2 beta-arrestin, luminescence, 90 min; 100% = 57 uM dopamine signal | activation, % (no concentration beside the values) | 360,000 tested, 0.084% active; in the data active = activation above about 40%; inconclusive = between about 15% and that limit
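DiscoveRx PathHunter D2 beta-arrestin cells (2,100/well) attached overnight, then compound-stimulated 90 min at 37 C in HBSS/10 mM HEPES/0.1% Tween-20 buffer; beta-galactosidase complementation read by luminescence after 1 h at ambient temperature. Dopamine 57 uM final (EC100) as control.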
D3 ag: D3 receptor agonism confirmed, beta-arrestin readout; shares compounds with D2 ag-1; DiscoveRx D3 beta-arrestin cells, luminescence, 90 min; Potency, µM (series often up to 76.9 µM), most hits filed as activators; 2,300 tested, 4% active; also: nearly all actives have a fitted effect of over 70% in size
Target sequence (P35462 whole entry, looked up): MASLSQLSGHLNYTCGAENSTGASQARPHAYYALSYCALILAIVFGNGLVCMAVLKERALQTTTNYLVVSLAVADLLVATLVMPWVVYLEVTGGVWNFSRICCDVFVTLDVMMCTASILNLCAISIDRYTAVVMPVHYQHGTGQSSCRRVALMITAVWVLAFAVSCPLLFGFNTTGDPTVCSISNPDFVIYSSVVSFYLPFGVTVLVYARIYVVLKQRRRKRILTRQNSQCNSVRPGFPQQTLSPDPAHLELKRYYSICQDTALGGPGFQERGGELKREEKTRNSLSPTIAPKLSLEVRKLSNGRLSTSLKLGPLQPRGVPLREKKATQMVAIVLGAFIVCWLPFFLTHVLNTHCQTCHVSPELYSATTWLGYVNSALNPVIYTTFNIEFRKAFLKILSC
D2 ag-3: activates human D2 dopamine receptor in D3 counterscreen | shares compounds with D2 ag-1 | DiscoveRx PathHunter D2 beta-arrestin, luminescence, 90 min; response scale: percent relative to full dopamine signal | Potency, µM (series often up to 76.9 µM), hits mostly activators | 2,300 tested, 5.9% active | AID 720507; also: nearly all actives have a fitted effect of over 70% in size
Hits are given with their value; i = inactive; ? = inconclusive; nt = no result shown. Sampled rows, rich in hits. Any-hit rate of the full collection: about 2.4%. Unless noted, calls follow the shape of the dose curve; as a rule, active = well fitted activation curve with a large enough effect; inconclusive = small, poorly fitted or top-dose-only effect; inactive = flat fitted curve, though single readings scatter.

SMILES	D2 PAM-1	D2 PAM-2	D2 ag-1	D2 antag	D2 ag-2	D3 ag	D2 ag-3
CC(C)(C)C(=O)NCCc1csc2nc(-c3ccc(F)cc3)nn12	nt	i	i	nt	nt	nt	nt
COc1ccccc1C(=O)NCC(=O)N/N=C/c1cn[nH]c1-c1ccccc1	i	i	67	i	i	i	i
CCOc1ccc(NC(=O)Cn2nnc(C(=O)NCCc3ccc(OC)c(OC)c3)c2N)cc1	i	i	i	i	i	nt	nt
CC(=O)c1cccc(NS(=O)(=O)c2cccc(S(=O)(=O)c3ccc(Br)cc3)c2)c1	nt	i	i	nt	nt	nt	nt
N#Cc1cccc(N=Cc2c(O)ccc3ccccc23)c1	?	i	i	i	i	nt	nt
CSc1cccc(CN2CCN(CCc3ccccc3)C(CCO)C2)c1 (stereo not given)	i	i	i	i	i	nt	nt
Cn1c(C(=O)O)c(CC(=O)NCC2COc3ccccc3O2)c2ccccc21 (stereo not given)	i	i	i	42	i	i	?
CS(=O)(=O)Nc1ccccc1C(=O)Nc1cc(Cl)cc(Cl)c1	i	i	i	i	i	i	i
CCOC(=O)N1CCN(C(=O)c2ccc3ccccc3c2)CC1	i	i	i	i	i	nt	nt
O=C1C2CCCN2C(=O)N1CCCCN1CCN(c2ccccc2)CC1 (stereo not given)	i	i	85.7	61.9	?	?	?
CC(C)CC[n+]1ccccc1/C=C/c1ccc(N(C)C)cc1	i	i	i	i	i	i	i
O=C(CSC1=NS(=O)(=O)c2ccccc2N1)NCCc1ccccc1	i	i	i	i	i	i	i
Cc1cc(C(F)F)n2nc(C(=O)Nc3cc(C)on3)nc2n1	i	i	i	i	i	i	i
CCN(CC)C(=O)c1[nH]cnc1C(=O)N[C@@H](C)C(=O)OC(C)(C)C	i	i	i	i	i	i	i
COc1ccc(NC(=O)C2=CC(c3ccc4c(c3)OCO4)=NS(=O)(=O)N2C)cc1	nt	i	i	nt	nt	nt	nt
COc1ccc(/C=C/c2nnc(NC(C)=O)s2)cc1	i	i	i	i	i	nt	nt
CC(O)CNc1nc2c(c(=O)n(Cc3ccccc3)c(=O)n2C)n1C (stereo not given)	i	i	i	i	i	nt	nt
CCn1c2ccc(C)cc2c2n[nH]c(=S)nc21	i	i	i	i	i	i	i
Cc1ccc(Cn2c(CCNC(=O)C(C)C)nc3ccccc32)cc1	nt	i	i	nt	nt	nt	nt
COc1ccc(S(=O)(=O)/N=C2/C=CC(=O)C(C)=C2C)cc1	i	i	i	i	i	nt	nt
O=[N+]([O-])c1ccccc1CN1CCN(c2ncccn2)CC1	i	i	47	i	i	i	i
Cc1cc(C)nc(/N=C(\N)Nc2ccc(SC(F)F)cc2)n1	i	i	49	i	i	i	i
Cc1ccccc1S(=O)Cc1ccc(C(=O)NC2CCCCCC2)o1 (stereo not given)	nt	i	i	nt	nt	nt	nt
COC(=O)c1ccc(NC(=O)CN2C(=O)c3cccc4cccc2c34)cc1	nt	i	nt	nt	nt	nt	nt
COc1cc(/C=C/C(=O)OCC(=O)Nc2cc(C)c(C)cc2[N+](=O)[O-])ccc1O	i	i	i	i	i	i	i
SMILES	D2 PAM-1	D2 PAM-2	D2 ag-1	D2 antag	D2 ag-2	D3 ag	D2 ag-3
COc1ccc(SC[C@H](Cc2ccccc2)N2CC[C@@H](C(C)(C)C)CCC2=O)cc1	i	i	i	i	i	i	i
COc1ccc([N+](=O)[O-])cc1NC(=O)CCN1CCN(c2ccccc2OC)CC1	i	i	65.8	101.1	i	i	i
CCOc1ccc(S(=O)(=O)Nc2cccc(-c3ccc(OCC)nn3)c2)cc1	nt	i	i	nt	nt	nt	nt
Cc1ccc(NC(=O)CNC(=O)c2ccc3c(c2)OCO3)nc1	i	i	i	i	i	i	i
CCc1ccccc1NC(=O)Cn1nc(-c2cc(C)ccc2C)c2c(c1=O)CCCC2	nt	i	i	nt	nt	nt	nt
CCOC(=O)CCc1c(C(=O)OCC)[nH]c(CC)c1C(=O)OCc1ccccc1	i	i	i	i	i	i	i
Nc1cccc(O)c1	i	i	i	i	i	i	i
O=S(=O)(NCC(c1cccnc1)N1CCN(c2ccccc2)CC1)c1cccs1 (stereo not given)	i	i	i	i	i	i	i
Cc1ccc(Nc2nc(N)nc(CN3CCN(C(=O)c4ccco4)CC3)n2)cc1Cl	i	i	66.7	38.5	?	i	?
O=C(Cn1cnc2ccccc2c1=O)NCC(=O)N1CCN(Cc2ccc3c(c2)OCO3)CC1	i	i	48	i	i	i	i
C/C(=N\NC(=O)c1nnn(-c2nonc2N)c1-c1ccc2c(c1)OCO2)c1cccs1	i	i	32	37	i	i	i
COc1ccc(CCNC(=O)C2CCN(c3nc4ccccc4nc3C(F)(F)F)CC2)cc1OC	nt	i	i	nt	nt	nt	nt
CCOC(=O)c1ccc(NC(=O)N2CCOc3ccccc32)cc1	nt	i	i	nt	nt	nt	nt
CC(=O)Nc1cccc(NC(=O)CSc2nc(C3CC3)nc3ccccc23)c1	i	i	i	34.2	i	i	i
COc1ccc(CN2CCC(C(=O)c3cccc(Cl)c3)CC2)cc1	i	i	nt	nt	i	nt	nt
COc1ccc(CC2(CO)CCN(Cc3cc4ccccc4o3)CC2)cc1	i	nt	nt	nt	62	?	11µM
COc1ccc(NS(=O)(=O)c2cc(C(=O)N3CCC3)ccc2C)cc1	i	i	i	i	i	i	i
C=CCn1c(SC(C)C(=O)c2c(N)n(C)c(=O)n(C)c2=O)nnc1-c1ccoc1C (stereo not given)	i	i	32	i	i	i	i
COc1ccc(-c2cc(-c3ccc4c(c3)NC(=O)CO4)nc3c2COc2ccc(F)cc2-3)cc1	nt	i	i	nt	nt	nt	nt
CC1CCCN(Cc2c(O)ccc3c(=O)c(-c4ccccc4Cl)c(C(F)(F)F)oc23)C1 (stereo not given)	nt	i	i	nt	nt	nt	nt
O=C(NCCN1CCN(c2ccccc2)CC1)c1cccc(Cl)c1	i	i	46.0	70.4	i	?	i
COC(=O)C(C)Sc1nnc2cc(C)c3cc(C)cc(C)c3n12 (stereo not given)	nt	i	i	nt	nt	nt	nt
Cc1ccccc1CNC(=O)CN1CCSc2ccccc21	nt	i	i	nt	nt	nt	nt
c1ccc2c3c([nH]c2c1)CCNC3	i	i	i	i	i	i	i
C1=CC2CC1CC2CN1CCN(c2ccccc2)CC1 (stereo not given)	?	i	76	77	?	i	?
COc1cc(C(=O)OCc2cccc(OC)c2OC)ccc1OCC(=O)N1CCOCC1	i	i	i	i	i	i	i
